Where “and” joins values, the source holds several entries; their conditions need not be identical. Equal entries are not always repeated. The source holds several records for some structures; these can differ, active in one and inactive in another. Calls of active or inactive are those of the source. How the source made its calls: active means hit-call score of the fitted dose curve at least 0.9, where 1 is the maximum; inactive means score below 0.9.
Legend:
[1] = target: CCAAT/enhancer-binding protein beta (Homo sapiens) (UniProt P17676); experiment: ATG_C_EBP_CIS: Attagene CIS-FACTORIAL HepG2 Assay for human CCAAT/Enhancer Binding Protein (C/EBP) beta (AID 2282927); conditions: HepG2 Attagene cis-factorial transcription factor reporter; actives raise or lower the signal
Summary of the method: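 HepG2, transient MRTU transfection, 24 h treatment. RT-PCR plus CE fluorescence; DMSO negative control, bidirectional fit.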

[2] = ATG_CMV_CIS: Attagene CIS-FACTORIAL HepG2 Assay for human CMV (Internal Marker) (AID 2282928); conditions: HepG2 CMV promoter reporter, transcription factor profiling; actives raise or lower the signal;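 further: endpoint acts as a background internal control marker rather than a target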
Summary of the method: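 Cell system: HepG2, transiently transfected multiple reporter units under cis promoters. Exposure: 24 h. Detection: RT-PCR, FAM labeling, HpaI digestion, capillary electrophoresis. Analysis: bidirectional, DMSO baseline.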

[3] = ATG_DR4_LXR_CIS: Attagene CIS-FACTORIAL HepG2 Assay for human Liver X Receptor (LXR), DR4 submotif (AID 2282929); conditions: HepG2 Attagene DR4 cis-reporter, mRNA transcription; actives raise or lower the signal
Summary of the method: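 Endogenous factor activity at a DR4 cis-element is read as reporter mRNA in transiently transfected HepG2 cells. Exposure lasts 24 h; transcripts are amplified, fluorescently labelled and sized by capillary electrophoresis, with DMSO as baseline.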

[4] = ATG_AP_1_CIS: Attagene CIS-FACTORIAL HepG2 Assay for human Activator Protein 1 (AP-1) (AID 2282931); conditions: HepG2 Attagene cis-factorial AP-1 reporter mRNA; actives raise or lower the signal
Summary of the method: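 Fluorescence of labelled PCR fragments separated by capillary electrophoresis gives reporter mRNA levels. HepG2 with transfected cis-regulated reporter units, 24 h exposure; DMSO serves as baseline for bidirectional curve fits.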

[5] = ATG_BRE_CIS: Attagene CIS-FACTORIAL HepG2 Assay for human Bone Morphogenetic Protein (BMP) Response Element (BRE) (AID 2282933); conditions: HepG2 BMP response element reporter, Attagene transcription factor profiling; actives raise or lower the signal
Summary of the method: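 Transient MRTU transfection of human HepG2 liver cells; 24 h compound treatment; total RNA isolated, reverse-transcribed, PCR-amplified, 6-FAM labelled, HpaI-cut, capillary electrophoresis. DMSO = negative control/baseline, bidirectional fit.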

[6] = target: Retinoic acid receptor alpha (Homo sapiens) (UniProt P10276); experiment: ATG_DR5_RAR_CIS: Attagene CIS-FACTORIAL HepG2 Assay for human Retinoic Acid Receptor Alpha (RARE), DR5 submotif (AID 2282934); conditions: HepG2 Attagene cis-factorial RARE DR5 reporter, mRNA; actives raise or lower the signal;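 on AC50: reporter responds to endogenous RAR alpha beta and gamma in HepG2 not RARA alone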
Summary of the method: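 After 24 h of chemical exposure, transiently transfected HepG2 cells were lysed for total RNA; the DR5-regulated reporter transcript was quantified via RT-PCR and capillary electrophoresis, with activity fitted bidirectionally against DMSO.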

[7] = target: Transcription factor E2F1 (Homo sapiens) (UniProt Q01094); experiment: ATG_E2F_CIS: Attagene CIS-FACTORIAL HepG2 Assay for human E2F Transcription Factor 1 (AID 2282935); conditions: HepG2 Attagene cis-reporter, E2F reporter RNA transcripts; actives raise or lower the signal
Summary of the method: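 Endogenous E2F1 activity read through cis-promoter reporter units transfected into HepG2. After 24 h compound treatment, reporter mRNA measured by RT-PCR, HpaI digestion and capillary electrophoresis. Bidirectional fit versus DMSO.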

[8] = ATG_E_Box_CIS: Attagene CIS-FACTORIAL HepG2 Assay for human Enhancer Box (E-box) (AID 2282936); conditions: HepG2 E-box cis-reporter transcription, actives raise or lower the signal
Summary of the method: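 HepG2 cells transiently transfected with multiplexed cis-element reporter units, dosed 24 h; reporter mRNA quantified by RT-PCR, 6-FAM labelling, HpaI digestion and capillary electrophoresis. E-box (USF1) signal fitted bidirectionally vs DMSO.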

[9] = ATG_M_61_CIS: Attagene CIS-FACTORIAL HepG2 Assay for M61 Transcription Factor (Internal Marker) (AID 2282937); conditions: HepG2 Attagene CIS-FACTORIAL M61 internal marker reporter; actives raise or lower the signal
Summary of the method: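 This endpoint serves as an internal background control within a multiplexed HepG2 cis-reporter panel. Cells are exposed for 24 h; reporter mRNA is amplified, fluorescently labelled and sized by capillary electrophoresis, with DMSO as negative control.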

[10] = ATG_M_19_CIS: Attagene CIS-FACTORIAL HepG2 Assay for M19 Transcription Factor (Internal Marker) (AID 2282939); conditions: HepG2 Attagene CIS-FACTORIAL M19 internal marker reporter; actives raise or lower the signal
Summary of the method: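 Transfect HepG2 with MRTU reporter library → dose chemical, 24 h → isolate total RNA, reverse-transcribe with oligo(dT) → PCR, 6-FAM label, HpaI cut (2 h, 37 C) → capillary electrophoresis. Bidirectional fit vs DMSO.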

[11] = ATG_ERE_CIS: Attagene CIS-FACTORIAL HepG2 Assay for Estrogen Response Element (ERE) (AID 2282940); conditions: HepG2 ERE cis-reporter, Attagene RNA transcript; actives raise or lower the signal
Summary of the method: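 Transient MRTU transfection of human HepG2; cis-element promoters; 24 h dosing; total RNA → RT (oligo dT) → PCR → 6-FAM primer extension → HpaI digest → CE fluorescence. Bidirectional fit, DMSO baseline.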

[12] = ATG_FoxO_CIS: Attagene CIS-FACTORIAL HepG2 Assay for human Forkhead box O (FoxO) (AID 2282943); conditions: HepG2 Attagene cis-reporter, FoxO element, mRNA; actives raise or lower the signal
Summary of the method: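 Transfected HepG2 reporter cells exposed to test chemical for 24 h; reporter RNA measured by reverse transcription, PCR and fluorescent capillary electrophoresis; curves fitted for increases and decreases against DMSO.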

[13] = ATG_GATA_CIS: Attagene CIS-FACTORIAL HepG2 Assay for human GATA Binding Protein (AID 2282944); conditions: HepG2 GATA cis-element reporter, Attagene multiplex mRNA; actives raise or lower the signal
Summary of the method: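 Transient MRTU transfection, HepG2, 24 h compound exposure. Total RNA → oligo(dT) RT → PCR → 6-FAM primer extension → HpaI cut → CE. Bidirectional fit vs DMSO.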

[14] = ATG_GLI_CIS: Attagene CIS-FACTORIAL HepG2 Assay for human Zinc Finger Protein GLI1 (AID 2282945); conditions: HepG2, Attagene cis-factorial reporter mRNA, GLI element; actives raise or lower the signal
Summary of the method: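 Transiently transfected HepG2 cells report endogenous transcription factor activity via cis-element-driven reporter units. After 24 h compound exposure, reporter mRNA was measured by RT-PCR with capillary electrophoresis; bidirectional fitting against DMSO baseline.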

[15] = ATG_CRE_CIS: Attagene CIS-FACTORIAL HepG2 Assay for human cAMP Responsive Element (CRE) binding protein 3 (AID 2282926); conditions: HepG2 CRE cis-reporter, Attagene multiplexed mRNA; actives raise or lower the signal
Summary of the method: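 Human liver HepG2, transient MRTU transfection, 24 h compound exposure. Total RNA → oligo(dT) RT → PCR → 6-FAM primer extension → HpaI cut → CE. Activity called both directions vs DMSO.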

[16] = ATG_Ets_CIS: Attagene CIS-FACTORIAL HepG2 Assay for human Erythroblast Transformation Specific (ETS) (AID 2282941); conditions: HepG2 ETS cis-reporter transcription, actives raise or lower the signal
Summary of the method: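 After transient cis-reporter transfection, HepG2 cells receive test chemical for 24 h. Reporter mRNA levels, measured by RT-PCR and capillary electrophoresis fluorescence, are analysed bidirectionally relative to the DMSO baseline.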

[17] = target: Hepatocyte nuclear factor 3-beta (Homo sapiens) (UniProt Q9Y261); experiment: ATG_FoxA2_CIS: Attagene CIS-FACTORIAL HepG2 Assay for human Forkhead box A2 (FOXA2) (AID 2282942); conditions: HepG2 cis-reporter transcription factor activity, 24 h; actives raise or lower the signal
Summary of the method: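 Cells: HepG2, transient multiplex reporter transfection. Exposure 24 h. Detection: reporter-specific RT-PCR, fluorescent labelling, restriction digest, capillary electrophoresis. Analysis: bidirectional curve fit, DMSO as negative control.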

[18] = ATG_AP_2_CIS: Attagene CIS-FACTORIAL HepG2 Assay for human Activator Protein 2 (AP-2) (AID 2282932); conditions: HepG2 AP-2 cis-reporter, Attagene transcription factor profiling; actives raise or lower the signal
Summary of the method: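 HepG2 cells transiently transfected with cis-element reporter units and exposed for 24 h. Reporter mRNA measured by RT-PCR, FAM labelling, HpaI digestion and capillary electrophoresis. Changes in either direction fitted relative to DMSO.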

[19] = target: Aryl hydrocarbon receptor (Homo sapiens) (UniProt P35869); experiment: ATG_Ahr_CIS: Attagene CIS-FACTORIAL HepG2 Assay for human Aryl Hydrocarbon Receptor (Ahr) (AID 2282930); conditions: HepG2 AhR cis-factorial reporter transcription; actives raise or lower the signal
Summary of the method: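 Endogenous factor activity is tracked through cis-promoter reporter units transfected into HepG2 cells. Transcript levels at 24 h are read by fluorescent RT-PCR and capillary electrophoresis, with activity in either direction scored relative to DMSO.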

[20] = ATG_EGR_CIS: Attagene CIS-FACTORIAL HepG2 Assay for human Early Growth Response 1 (EGR1) (AID 2282938); conditions: HepG2 Attagene CIS-FACTORIAL EGR reporter mRNA; actives raise or lower the signal
Summary of the method: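 HepG2, transient MRTU transfection (cis promoters), 24 h compound. RNA → RT (oligo-dT) → PCR → 6-FAM labelling → HpaI cut → CE fluorescence. Bidirectional fit, DMSO baseline.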

Measured: AC50

Hepatocyte nuclear factor 3-beta (Homo sapiens), sequence (Q9Y261 whole entry, looked up): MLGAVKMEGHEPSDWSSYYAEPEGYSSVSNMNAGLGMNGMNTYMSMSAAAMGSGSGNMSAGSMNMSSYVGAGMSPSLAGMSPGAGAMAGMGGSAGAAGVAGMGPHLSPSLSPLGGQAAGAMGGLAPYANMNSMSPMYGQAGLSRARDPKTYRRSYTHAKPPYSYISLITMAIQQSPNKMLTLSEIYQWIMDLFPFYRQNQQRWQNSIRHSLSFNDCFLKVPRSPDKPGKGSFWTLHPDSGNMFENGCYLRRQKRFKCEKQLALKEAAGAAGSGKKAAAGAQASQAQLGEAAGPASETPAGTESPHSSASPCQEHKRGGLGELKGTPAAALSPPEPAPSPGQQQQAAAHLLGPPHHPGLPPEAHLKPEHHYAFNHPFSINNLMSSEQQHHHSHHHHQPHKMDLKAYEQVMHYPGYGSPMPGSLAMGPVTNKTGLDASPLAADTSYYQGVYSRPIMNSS
Retinoic acid receptor alpha (Homo sapiens), sequence (P10276 whole entry, looked up): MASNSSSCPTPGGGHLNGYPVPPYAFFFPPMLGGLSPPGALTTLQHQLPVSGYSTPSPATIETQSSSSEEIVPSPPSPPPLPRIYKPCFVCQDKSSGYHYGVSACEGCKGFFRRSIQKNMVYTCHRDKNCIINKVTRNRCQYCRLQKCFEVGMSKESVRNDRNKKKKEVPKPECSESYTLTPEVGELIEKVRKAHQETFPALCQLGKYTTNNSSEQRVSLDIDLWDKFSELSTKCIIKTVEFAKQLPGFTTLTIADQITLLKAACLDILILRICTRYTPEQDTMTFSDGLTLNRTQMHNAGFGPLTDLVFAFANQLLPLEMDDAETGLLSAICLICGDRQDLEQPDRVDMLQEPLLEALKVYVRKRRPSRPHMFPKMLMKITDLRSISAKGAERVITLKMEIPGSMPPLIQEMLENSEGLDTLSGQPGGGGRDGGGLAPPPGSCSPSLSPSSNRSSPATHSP
CCAAT/enhancer-binding protein beta (Homo sapiens), sequence (P17676 whole entry, looked up): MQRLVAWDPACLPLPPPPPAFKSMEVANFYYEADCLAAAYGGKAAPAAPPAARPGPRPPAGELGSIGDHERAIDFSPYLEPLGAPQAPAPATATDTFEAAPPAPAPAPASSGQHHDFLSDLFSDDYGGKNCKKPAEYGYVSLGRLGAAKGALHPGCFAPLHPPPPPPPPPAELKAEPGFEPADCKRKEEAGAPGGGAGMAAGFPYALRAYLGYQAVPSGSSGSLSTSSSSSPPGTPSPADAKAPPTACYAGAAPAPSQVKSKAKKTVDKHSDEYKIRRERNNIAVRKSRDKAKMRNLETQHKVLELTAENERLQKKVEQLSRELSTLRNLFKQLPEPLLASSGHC
Transcription factor E2F1 (Homo sapiens), sequence (Q01094 whole entry, looked up): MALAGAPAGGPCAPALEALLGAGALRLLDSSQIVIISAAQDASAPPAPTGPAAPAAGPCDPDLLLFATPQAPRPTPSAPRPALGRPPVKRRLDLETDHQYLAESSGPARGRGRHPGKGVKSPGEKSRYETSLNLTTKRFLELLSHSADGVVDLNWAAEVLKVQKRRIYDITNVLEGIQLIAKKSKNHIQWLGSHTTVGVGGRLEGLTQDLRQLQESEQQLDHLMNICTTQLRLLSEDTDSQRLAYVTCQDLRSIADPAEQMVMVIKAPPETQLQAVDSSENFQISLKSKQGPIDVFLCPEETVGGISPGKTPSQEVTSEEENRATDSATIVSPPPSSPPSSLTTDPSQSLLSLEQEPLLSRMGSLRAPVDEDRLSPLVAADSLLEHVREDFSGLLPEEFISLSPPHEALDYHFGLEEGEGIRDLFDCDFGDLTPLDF
Aryl hydrocarbon receptor (Homo sapiens), sequence (P35869 whole entry, looked up): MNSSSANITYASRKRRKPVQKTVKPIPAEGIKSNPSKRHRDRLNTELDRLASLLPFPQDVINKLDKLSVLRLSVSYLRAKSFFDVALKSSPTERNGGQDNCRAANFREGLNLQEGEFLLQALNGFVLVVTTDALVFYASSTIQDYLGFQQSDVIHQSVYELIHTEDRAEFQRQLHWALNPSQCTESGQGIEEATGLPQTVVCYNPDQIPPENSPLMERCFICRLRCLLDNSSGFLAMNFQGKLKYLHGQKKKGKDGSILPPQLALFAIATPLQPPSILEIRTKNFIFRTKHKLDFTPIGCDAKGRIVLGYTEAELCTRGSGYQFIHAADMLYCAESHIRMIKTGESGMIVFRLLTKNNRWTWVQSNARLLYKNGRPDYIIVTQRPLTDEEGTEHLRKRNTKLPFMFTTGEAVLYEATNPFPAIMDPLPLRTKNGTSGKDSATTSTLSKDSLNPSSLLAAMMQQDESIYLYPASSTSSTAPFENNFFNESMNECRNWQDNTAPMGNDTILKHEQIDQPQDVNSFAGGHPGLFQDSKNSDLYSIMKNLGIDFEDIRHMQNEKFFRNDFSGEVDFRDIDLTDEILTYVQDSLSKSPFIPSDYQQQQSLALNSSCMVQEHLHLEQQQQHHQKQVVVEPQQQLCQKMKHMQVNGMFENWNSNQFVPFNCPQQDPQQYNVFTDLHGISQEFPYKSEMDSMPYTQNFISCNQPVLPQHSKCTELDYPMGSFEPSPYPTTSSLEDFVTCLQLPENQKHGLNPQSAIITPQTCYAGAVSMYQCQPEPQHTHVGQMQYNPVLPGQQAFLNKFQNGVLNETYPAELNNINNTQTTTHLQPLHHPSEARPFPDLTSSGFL

CC(C)CCCCCCc1ccc(O)cc1
active: [1] 18.1 µM and 15.4 µM | [2] 13.1 µM and 17.4 µM | [3] 15.9 µM and 21 µM and 16.6 µM | [4] 17 µM | [5] 20.7 µM | [6] 11.1 µM | [8] 17.6 µM and 16.8 µM and 15.6 µM | [11] 644 nM [middle of 4 runs] | [12] 20.3 µM and 17.9 µM
inactive: [1] | [2] | [3] | [4] | [5] | [6] | [7] | [8] | [9] | [10] | [12] | [13] | [14]

CC(=O)[C@H]1CC[C@H]2[C@@H]3CCC4=CC(=O)CC[C@]4(C)[C@H]3CC[C@]12C
active: [1] 115 µM | [2] 160 µM | [3] 8.67 µM | [4] 33.4 µM and 170 µM | [5] 33.4 µM and 24.3 µM and 33.7 µM | [7] 68.4 µM | [11] 1.27 µM [middle of 4 runs] | [12] 154 µM | [13] 152 µM
inactive: [15] | [1] | [2] | [3] | [4] | [6] | [7] | [9] | [10] | [16] | [17] | [12] | [13] | [14]

CCOC(=O)C(C)Oc1ccc(Oc2nc3ccc(Cl)cc3o2)cc1 (stereo not given)
not listed: [11] | [16] | [17] | [19] | [20]
inactive: all other assays above

CCOC(=O)[C@H](C)Oc1ccc(Oc2nc3ccc(Cl)cc3o2)cc1
not listed: [11] | [17] | [18] | [20]
inactive: all other assays above

CCCOC(=O)NCCCN(C)C
not listed: [11] | [16] | [17] | [19] | [20]
inactive: all other assays above

CCCCOC(=O)[C@@H](C)Oc1ccc(Oc2ccc(C(F)(F)F)cn2)cc1
active: [11] 59.1 µM
not listed: [16] | [18] | [19]
inactive: all other assays above

COC(=O)c1ccc(I)cc1S(=O)(=O)NC(=O)Nc1nc(C)nc(OC)n1
not listed: [6] | [11] | [16] | [18] | [19] | [20]
inactive: all other assays above

S=C(S)NCCNC(=S)S.[Mn+2].[S-]C([S-])=NCCN=C([S-])[S-].[Zn+2]
inactive: [1] | [2] | [3] | [4] | [18] | [5] | [7] | [8] | [9] | [20] | [10] | [16] | [12] | [13] | [14]
active: [2] 231 nM and 1.21 µM and 343 nM | [3] 8.2 µM and 50 µM and 67.7 µM | [4] 20.7 µM [middle of 4 runs] | [18] 4.93 µM | [20] 16.2 µM and 16.5 µM and 3.53 µM

C#CCOC(=O)[C@@H](C)Oc1ccc(Oc2ncc(Cl)cc2F)cc1
not listed: [16] | [17] | [19] | [20]
inactive: all other assays above

CCCCC(CC)CN1C(=O)C2C3C=CC(C3)C2C1=O (stereo not given)
active: [3] 85.4 µM | [4] 69.6 µM | [5] 45.3 µM
not listed: [6] | [16] | [17] | [18] | [19] | [20]
inactive: all other assays above

COC(=O)CSc1cc(N=c2sc(=O)n3n2CCCC3)c(F)cc1Cl
not listed: [6] | [11] | [17] | [20]
inactive: all other assays above

COc1c(Cl)ccc(Cl)c1C(=O)O
not listed: [16] | [18] | [19]
inactive: all other assays above

CC(C)(c1ccc(O)cc1)c1ccc(O)cc1
active: [1] 33.4 µM | [2] 50 µM [middle of 6 runs] | [5] 155 µM | [20] 100 µM [middle of 6 runs] | [12] 57.7 µM | [14] 58.5 µM
inactive: [1] | [2] | [3] | [4] | [5] | [6] | [7] | [8] | [9] | [20] | [10] | [12] | [13] | [14]
